# Rows were chosen to be rich in hits. Some 7.4% of all compounds tested hit in one or more screens of this group.
# SMN2 splice enh = enhancers of SMN2 splice variant expression; AID 1458; 2.8% of 210,000 active; Potency, µM (series often up to 46.1 µM), without a hit: top-dose activity change, positive = activation, usual class: activators; HEK293 SMN2-luciferase splicing reporter, luminescence, 30-36 h; note: % of control where 0% means no effect; nearly all actives have a fitted effect of over 55% in size
#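 qHTS luciferase splicing reporter: luminescence rises when SMN2 exon 7 is included in transfected HEK293 cells. Compound exposure lasted 30-36 h at 37C, with 4.5 mM final sodium butyrate as control, followed by a ONE-Glo read.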
# FLuc modulator = inhibits or activates purified firefly luciferase, miR-21 counter-screen. Potency, µM (highest dose often 57.5 µM), without a hit: at the top dose activity change, negative = inhibition, usual class: inhibitors. purified FLuc, Km substrates, luminescence inhibition. AID 588342. 6.9% of 360,000 active. P08659;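 note: plate controls were vehicle for no effect and reference inhibitor for full effect; nearly all actives have a fitted effect of over 55% in size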
# Target sequence (P08659 whole entry, looked up): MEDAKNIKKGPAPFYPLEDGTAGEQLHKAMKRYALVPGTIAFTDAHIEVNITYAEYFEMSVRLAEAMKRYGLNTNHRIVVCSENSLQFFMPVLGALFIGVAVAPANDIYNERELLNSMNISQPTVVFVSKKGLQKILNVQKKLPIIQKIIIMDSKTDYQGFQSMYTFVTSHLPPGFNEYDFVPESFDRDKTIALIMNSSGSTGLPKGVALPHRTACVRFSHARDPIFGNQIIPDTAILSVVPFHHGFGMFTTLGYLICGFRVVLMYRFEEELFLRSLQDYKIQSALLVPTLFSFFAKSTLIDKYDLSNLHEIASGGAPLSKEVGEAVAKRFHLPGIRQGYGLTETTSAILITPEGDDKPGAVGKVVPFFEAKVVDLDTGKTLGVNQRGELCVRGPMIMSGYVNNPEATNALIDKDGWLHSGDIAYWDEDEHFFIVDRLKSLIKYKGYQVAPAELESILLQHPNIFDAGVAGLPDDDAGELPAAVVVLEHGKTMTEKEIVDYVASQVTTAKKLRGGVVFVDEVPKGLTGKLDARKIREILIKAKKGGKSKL
#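 Purified P. pyralis luciferase, 10 nM final, with Km-level 10 uM D-luciferin and 10 uM ATP in 50 mM Tris acetate pH 7.5, 10 mM Mg acetate, 0.01% Tween-20, 0.05% BSA; 6-point qHTS titration about 60 µM downward; luminescence read.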
# NPC1 prom act = NPC1 promoter activation; Huh7 NPC1 promoter luciferase reporter, 24 h; Potency, µM (doses to about 9.22 µM), for inactives: at the highest dose activation, hits mostly activators; 2.4% of 320,000 active; AID 485313; note: % of control where 0% means no effect; nearly all actives have a fitted effect of over 60% in size
#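 Luciferase expression driven by the NPC1 promoter was measured in stably transfected Huh7 cells after a 24 h compound incubation, using a luciferase reagent and a luminescence read.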
# ELG1 genotoxic = genotoxicity induction in ELG1-luciferase HEK293T cells; 1.3% of 330,000 active; HEK293T ELG1-luciferase reporter, luminescence, 16 h; Potency, µM (top dose mostly 46 µM), inactives show at the highest dose activity change, positive = activation, hits mostly activators; note: % of control where 0% means no effect; nearly all actives have a fitted effect of over 60% in size
#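 Genotoxicity was scored as increased ELG1-luciferase reporter signal, measured by ONE-Glo luminescence (30 min, room temperature). Compound or vehicle exposure of the HEK293T reporter cells lasted 16 hr at 37°C.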
# Rab9 promoter act = Rab9 promoter activation; Huh7 Rab9 promoter-luciferase reporter, luminescence, 24 h; 2.8% of 320,000 active; Potency, µM (doses to about 9.22 µM), for the others: at the top dose activation, negative = inhibition, hits mostly activators; note: % of control where 0% means no effect; nearly all actives have a fitted effect of over 60% in size
#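 Luminescence from Amplite-detected luciferase (10 minutes, ambient) reports Rab9 promoter activation. Before that, stable Rab9-luciferase Huh7 cells (1500/well, reduced-serum OP-MEM I plus 10% FBS) were exposed to compound for 24 hours at 37C.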
# KinaseGlo FLuc = counter-screen: inhibitors of Kinase-Glo firefly luciferase; Q27757; Kinase-Glo luciferase, ATP luminescence, 8 min; Potency, µM (top dose mostly 38.3 µM), for the others: at the top dose activity change, negative = inhibition, actives largely listed as inhibitors; 0.28% of 200,000 active; AID 1379; note: % is set by controls: 0 for no effect and ±100 for the full control effect; nearly all actives have a fitted effect of over 60% in size
#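 Recombinant Kinase-Glo luciferase, 10 uM ATP (linear range), luciferin; imidazole pH 7.2 / KCl / MgCl2 / Tween / BSA buffer; 8 min RT; luminescence.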
# An asterisk follows results filed as active; ? = inconclusive; / = no result shown; [ ] = another dose, or the depositor's remark. Calls come from the whole dose curve; as a rule, active = well fitted curve in the direction sought with a large enough effect; inconclusive = small, poorly fitted or top-dose-only effect, or another doubt; inactive = no such curve, though single readings can be large; an effect the other way counts as inactive or inconclusive. Potency is the fitted concentration of half-maximal effect.
SMILES,SMN2 splice enh,FLuc modulator,NPC1 prom act,ELG1 genotoxic,Rab9 promoter act,KinaseGlo FLuc
CCn1c(/C=C/c2ccccc2[N+](=O)[O-])nc2ccccc2c1=O,-20.4%,?,-3.1%,2.8%,2.0%,3.9%
O=C(O)c1ccc(N/N=C/c2ccc(C(F)(F)F)cc2)cc1,-54.6%,0.213µM*,-15.6%,0.103µM*,?,1.1%
CN(C)c1ccc(NC(=O)CSc2nc(N)c(C(=O)Nc3ccc(N(C)C)cc3)s2)cc1,-43.6%,4.78µM*,?,-3.5%,23.8%,-7.1%
COc1cc(/C=N/Nc2cc(C)nc(N)n2)ccc1O,/,9.53µM*,2.4%,?,-3.7%,/
O=C(Oc1ccc2ccc(O)cc2c1)c1ccccc1Cl,/,2.39µM*,23.9%,?,0.3%,/
COc1ccc(/C=C/C(=O)c2ccc(C(=O)/C=C/c3ccc(OC)c(OC)c3)cc2)cc1OC,/,2.5%,-5.8%,3.1%,-4.5%,/
CC(=O)Nc1ccc(NC(=O)c2sc3nc4n(c(=O)c3c2C)CCCCC4)cc1,-24.1%,-0.9%,-8.4%,-8.0%,-4.2%,2.9%
COc1ccc(CNC(=O)CSc2nnc3c(n2)[nH]c2ccc(OC)cc23)cc1,/,3.3%,-0.5%,-1.1%,5.6%,/
COc1cc(/C=C2\SC(=S)N(NC(=O)c3ccccc3OC)C2=O)ccc1O,/,4.26µM*,-3.8%,4.4%,-3.0%,/
O=C(c1cccc(F)c1)N1CCC2(CC1)CN(c1ccccc1)C2,-25.6%,/,/,/,/,-4.9%
COC(=O)c1cc2c(N)c(C(=O)c3ccccc3)sc2nc1C(OC)OC,/,?,-1.2%,-10.9%,2.4%,/
CCn1ccc(C(=O)Nc2ccc3c(c2)CCC3)n1,/,3.01µM*,1µM*,?,1µM*,/
N#C/C(=C\c1ccc(N2CCCC2)c([N+](=O)[O-])c1)c1nc2ccccc2[nH]1,-10.8%,5.36µM*,?,12.1%,?,-3.8%
COc1cc(C(=O)Nc2cc(C)ccn2)ccc1OCC(=O)N1CCOCC1,/,?,1.5%,?,9.6%,/
COc1ccccc1C(=O)c1nc2ccccc2n1C,/,0.7%,28.6%,0.1%,0.7%,/
O=C(CCSc1ccccc1)NC1CCCC1,20.8%,15.1µM*,3.5%,?,1.0%,-2.9%
O=C(CSc1nnc(SCc2ccccc2)s1)N/N=C/c1ccc(C(=O)O)cc1,/,2.39µM*,-3.8%,-4.2%,-0.9%,/
O=C1NCCOC(=O)[C@@H](Cc2ccc(F)cc2)C/C=C\C[C@@H]1CC(=O)N(CCO)Cc1ccccc1,/,/,/,-2.9%,/,/
Cc1ccc(-n2c(C)cc(C(=O)COC(=O)c3c(C)noc3C)c2C)cc1,-4.7%,3.38µM*,?,13.1%,?,-12.4%
COc1ccc(S(=O)(=O)N2CCN(c3nn(C)c(=O)n(C)c3=O)CC2)cc1,/,2.2%,-1.7%,1.3%,-0.2%,/
c1ccc2sc(Sc3ncnc4sccc34)nc2c1,?,0.953µM*,-6.9%,0.2%,-14.7%,-18.4%
CCOc1ccc(-c2cc(C(=O)NCCc3ccc(C)cc3)c3ccccc3n2)cc1,/,1.35µM*,/,/,/,/
Cc1ccc(S(=O)(=O)Oc2ccccc2/C=N/Nc2ccc(C(=O)O)cc2)cc1,/,19µM*,0.0%,0.4%,16.0%,/
CCOc1ccc(NC(=O)CN(C)C(=O)CCCOc2ccc(Cl)c(C)c2)cc1OCC,/,-1.5%,-1.2%,-15.1%,0.6%,/
O=[N+]([O-])c1cc(/C=N/O)ccc1Oc1ccccc1Cl,1.4%,19µM*,8.9%,?,-3.5%[1.84 µM],0.8%
SMILES,SMN2 splice enh,FLuc modulator,NPC1 prom act,ELG1 genotoxic,Rab9 promoter act,KinaseGlo FLuc
CCN(CC)c1ccc(/C=N/Nc2ccc(C)cc2)c(O)c1,6.1%,?,13.6%,9.3%,18.7%,1.4%
O=C(Nc1ccccc1Cl)C(=O)c1cn(CC(=O)N2CCOCC2)c2ccccc12,/,0.379µM*,3.55µM*,?,2.51µM*,/
Cc1ccc(-c2cc(C(=O)n3cnc4ccccc43)c3ccccc3n2)cc1C,21.3%,3.01µM*,?,11.7%,?,-4.1%
O=c1c2c([N+](=O)[O-])cc([N+](=O)[O-])cc2sn1Cc1ccccc1,/,9.53µM*,-3.7%,-1.0%,5.0%,/
Cc1cc(OCC(=O)N(C)C2CCCCC2)cc(C)c1Cl,22.9%,?,12.1%,?,1.6%,5.9%
CC(C)Nc1nc(Oc2ccc(=O)n(-c3ccccc3)n2)nc(N(C)C)n1,/,7.4%,1.8%,2.9%,0.8%,/
Cn1cc(C(=O)Nc2ccccn2)c(=O)c2ccccc21,/,15.1µM*,?,?,?,/
CC(c1ccc(F)cc1)n1c(-c2cccs2)n[nH]c1=S (centres undefined),?,-17.1%,0.1%,0.7%,-1.0%,1.8%
COc1cc(/C=N/Nc2nncn2/N=C/c2ccc(O)c(OC)c2)ccc1O,25.1µM*,0.379µM*,?,-7.0%,?,10µM*
Cc1ccc2sc(NC(=O)CN3C(=O)c4ccccc4C3=O)nc2c1C,-13.0%,0.6%,0.3%,-0.6%,-9.2%,0.0%
Cc1ccccc1-c1noc(C2CCCCC2)n1,-5.8%,16.9µM*,-0.5%,12.5%,8.9%,-8.2%
CCc1ccc(C2=CC(c3c(F)cccc3Cl)n3c(nc4ccccc43)N2)cc1 (centres undefined),/,19µM*,/,/,/,/
CCc1ccc(C(=O)NC2CCCCC2)s1,12.6µM*,12µM*,2.51µM*,39.4%,2.24µM*,-0.9%
CCN1/C(=C/C=C/c2sc3ccccc3[n+]2CC)Sc2ccccc21,/,21.3µM*,-40.3%,?,-44.7%,/
Cc1cc2ccccc2c(=O)[nH]1,13.6%,0.9%,-4.0%,4.9%,-2.8%[1.84 µM],-1.3%
CCN(CC)S(=O)(=O)c1cccc(N=Nc2c(O)c3ccccc3oc2=O)c1,/,26.9µM*,28.0%,-2.2%,15.7%,/
O=C(Nc1cccc(-c2cnc3ccccc3n2)c1)C1CC(=O)N(c2ccccc2)C1 (centres undefined),/,?,15.2%,-10.0%,-0.5%,/
COc1ccc2cnn(CCOc3ccccc3)c(=O)c2c1OC,11.2µM*,4.78µM*,0.794µM*,?,0.562µM*,-8.6%
CCCC(=O)c1ccc2c(c1)OCCO2,17.1%,?,11.0%,20.2%,18.6%,-5.5%
Cc1ccc2c(C(=O)N3CCN(c4ccccc4)CC3)cc(-c3cccnc3)nc2c1C,9.8%,-2.2%,-6.6%,-3.4%,-5.6%,0.5%
Fc1ccc(OCc2nnc(-c3ccccc3Br)o2)c(Cl)c1,/,9.53µM*,?,2.31µM*,2.51µM*,/
O=C(CNC(=O)c1ccc(F)cc1)c1ccc(Cl)cc1,/,9.53µM*,3.98µM*,?,1.58µM*,/
COC1=CC(=O)C(O)=C/C1=C\C=C\c1ccccc1,-20.3%,/,/,/,/,-3.8%

# Screening results as filed in PubChem.
